We go through 115 sequences from the supplement of paper PMC4166925.

± gives the standard deviation of the averaged measurements. The full ranking holds about 33,000 sequences; the median of “E-score (dimensionless, -0.5 to 0.5)” is about -0.049, and the highest 2% start at about 0.37. Only a selection was taken, and the highest values are over-represented in it overall.

The assay concerns T1, PmTbr T-box DNA-binding domain (GST fusion).
T1 sequence: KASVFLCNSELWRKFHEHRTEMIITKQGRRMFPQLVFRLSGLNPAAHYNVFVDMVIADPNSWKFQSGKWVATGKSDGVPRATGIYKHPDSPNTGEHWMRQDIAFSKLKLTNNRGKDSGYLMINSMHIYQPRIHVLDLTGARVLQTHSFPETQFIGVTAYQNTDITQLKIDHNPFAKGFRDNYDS
As to the kind of experiment: PBM E-score of 8-mer (E-score (dimensionless, -0.5 to 0.5)); Tbr is Tbrain of the sea star Patiria miniata (Pm) or the sea urchin Strongylocentrotus purpuratus (Sp); higher = stronger binding preference. The note with it: the construct has about 5 more residues each side. How it is done: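 Universal protein-binding microarray (Agilent AMADID 016060, 60-bp probes with a 35-bp variable region) incubated with 200 nM GST-fused Patiria miniata Tbr T-box DNA-binding domain (residues 272-466) in PBS pH 7.5. Scored for every ungapped 8-mer (given with its reverse complement) by the Universal PBM Analysis Suite as E-score (modified Wilcoxon-Mann-Whitney enrichment, range -0.5 to 0.5; >0.45 counts as bound) and Z-score of median probe intensity. Two replicate arrays (datasets 1 and 2).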
As to CGCCCTAC, the “PBM E-score of 8-mer” value is -0.103 ± 0.061.

As to TGTTTGAA, the “PBM E-score of 8-mer” value is 0.112 ± 0.0038.

With AACTTCCG, the “PBM E-score of 8-mer” value is -0.141 ± 0.013.

AGTGCCAA: the “PBM E-score of 8-mer” value stood at 0.3809 ± 0.0024.

Take GACACCGA: the “PBM E-score of 8-mer” value came out at 0.286 ± 0.024.

For the sequence CTGCGACA, the “PBM E-score of 8-mer” value turned out to be 0.172 ± 0.015.

For AACCTCTG, the “PBM E-score of 8-mer” value is -0.151 ± 0.032.

Consider ACCATGGC, for which the “PBM E-score of 8-mer” value is -0.0471 ± 0.08.

Consider AAGGTGTA, for which the “PBM E-score of 8-mer” value came out at 0.404 ± 0.026.

As for AAAGTCCG, the “PBM E-score of 8-mer” value turned out to be -0.00454 ± 0.029.

For AGGTGTAA, the “PBM E-score of 8-mer” value came to 0.47639 ± 0.00041.

Take AGGTGAAA: the “PBM E-score of 8-mer” value was 0.347 ± 0.022.

Regarding CCCACCCA, the “PBM E-score of 8-mer” value came out at 0.0945 ± 0.0051.

In the case of CTACAGAA, the “PBM E-score of 8-mer” value is 0.0244 ± 0.029.

GAGCTAGA: the “PBM E-score of 8-mer” value is -0.00238 ± 0.087.

Take CTGACAAA: the “PBM E-score of 8-mer” value is 0.12 ± 0.038.

Consider CGGCAAAC, for which the “PBM E-score of 8-mer” value is -0.0247 ± 0.012.

With AGACGTAA, the “PBM E-score of 8-mer” value was determined as -0.2 ± 0.092.

As to AAGTGTCG, the “PBM E-score of 8-mer” value was determined as 0.44424 ± 0.0003.

With CACCACAC, the “PBM E-score of 8-mer” value came to 0.367 ± 0.018.

Take ATAACCAA: the “PBM E-score of 8-mer” value was -0.112 ± 0.038.

For ATCTCACG, the “PBM E-score of 8-mer” value is 0.294 ± 0.016.

Take ACAGGTTA: the “PBM E-score of 8-mer” value is 0.252 ± 0.022.

In the case of CGCACACC, the “PBM E-score of 8-mer” value was found to be 0.325 ± 0.022.

For the sequence ACCCTCAG, the “PBM E-score of 8-mer” value came to 0.0121 ± 0.00031.

As for GCGTGTCA, the “PBM E-score of 8-mer” value is 0.276 ± 0.034.

Consider CTCGCAGA, for which the “PBM E-score of 8-mer” value was 0.00155 ± 0.054.

With TAGTGGGA, the “PBM E-score of 8-mer” value is -0.0944 ± 0.019.

GGTGACCA: the “PBM E-score of 8-mer” value stood at 0.0575 ± 0.069.

In the case of CCCGCACC, the “PBM E-score of 8-mer” value was 0.3 ± 0.031.

As for CGTCACCA, the “PBM E-score of 8-mer” value is 0.27 ± 0.054.

Take CCCACACA: the “PBM E-score of 8-mer” value was 0.17 ± 0.0076.

Consider AACCTCTC, for which the “PBM E-score of 8-mer” value turned out to be -0.0958 ± 0.093.

Consider GCACCTTA, for which the “PBM E-score of 8-mer” value came to 0.4187 ± 0.0021.

GCCTACCA: the “PBM E-score of 8-mer” value was found to be 0.015 ± 0.093.

Turning to AAAAGTGG, the “PBM E-score of 8-mer” value is 0.107 ± 0.0099.

Turning to ACGTGTGG, the “PBM E-score of 8-mer” value was 0.362 ± 0.017.

On to CCTAGCAC, for which the “PBM E-score of 8-mer” value is 0.3709 ± 0.0033.

With AATGCGCA, the “PBM E-score of 8-mer” value was found to be -0.0568 ± 0.095.

ATGCGATA: the “PBM E-score of 8-mer” value was 0.0765 ± 0.014.

Regarding AACACCTA, the “PBM E-score of 8-mer” value stood at 0.4803 ± 0.0034.

With CGCGACAG, the “PBM E-score of 8-mer” value was 0.308 ± 0.014.

Consider CCGATCCG, for which the “PBM E-score of 8-mer” value worked out at -0.094 ± 0.017.

On to AACGCCTT, for which the “PBM E-score of 8-mer” value worked out at 0.3747 ± 0.00064.

Take GTGATAAA: the “PBM E-score of 8-mer” value was 0.339 ± 0.07.

As for AAAAGCGG, the “PBM E-score of 8-mer” value was -0.261 ± 0.1.

With ACACGTGT, the “PBM E-score of 8-mer” value came to 0.403 ± 0.023.

Take AAGAGGTG: the “PBM E-score of 8-mer” value turned out to be 0.4261 ± 0.00096.

Regarding ACACCACC, the “PBM E-score of 8-mer” value stood at 0.405 ± 0.0043.

On to ACTTGTGG, for which the “PBM E-score of 8-mer” value came to 0.196 ± 0.014.

As to ACGTGAGA, the “PBM E-score of 8-mer” value was 0.349 ± 0.0086.

On to CCGTGAAA, for which the “PBM E-score of 8-mer” value was found to be 0.222 ± 0.019.

CATGCAGC: the “PBM E-score of 8-mer” value came to -0.0211 ± 0.03.

Turning to GCCAAGCA, the “PBM E-score of 8-mer” value was -0.0191 ± 0.018.

In the case of AAGTGTCA, the “PBM E-score of 8-mer” value was found to be 0.4726 ± 0.0035.

Turning to AACTGAGT, the “PBM E-score of 8-mer” value worked out at -0.0725 ± 0.037.

Regarding CAAGTGTA, the “PBM E-score of 8-mer” value came to 0.178 ± 0.035.

Turning to GCAACACC, the “PBM E-score of 8-mer” value came out at 0.455 ± 0.0097.

As to ACGCGTGA, the “PBM E-score of 8-mer” value came to 0.38 ± 0.012.

Take GATCCTGA: the “PBM E-score of 8-mer” value stood at -0.144 ± 0.049.

AACCTAAC: the “PBM E-score of 8-mer” value came to 0.0221 ± 0.052.

For CTGGCTTA, the “PBM E-score of 8-mer” value stood at -0.275 ± 0.025.

As for ATGTCCAG, the “PBM E-score of 8-mer” value amounted to -0.0643 ± 0.0044.

For ACGTGCCG, the “PBM E-score of 8-mer” value turned out to be 0.221 ± 0.02.

Regarding AACCTCCA, the “PBM E-score of 8-mer” value was -0.158 ± 0.028.

Consider AAACGGCA, for which the “PBM E-score of 8-mer” value was 0.0707 ± 0.068.

In the case of AGTGTAAA, the “PBM E-score of 8-mer” value was 0.287 ± 0.081.

On to TGGTGCAA, for which the “PBM E-score of 8-mer” value amounted to 0.192 ± 0.012.

GAATTCCC: the “PBM E-score of 8-mer” value worked out at 0.0309 ± 0.029.

For ATCACACA, the “PBM E-score of 8-mer” value stood at 0.418 ± 0.01.

Consider AAATGTGC, for which the “PBM E-score of 8-mer” value was 0.206 ± 0.049.

As for ACACCACA, the “PBM E-score of 8-mer” value turned out to be 0.377 ± 0.008.

Regarding CGCACCGC, the “PBM E-score of 8-mer” value was 0.222 ± 0.063.

CCATCTCG: the “PBM E-score of 8-mer” value is -0.0242 ± 0.099.

In the case of CATTCACG, the “PBM E-score of 8-mer” value was found to be 0.229 ± 0.041.

On to CAGTGTGG, for which the “PBM E-score of 8-mer” value came to 0.249 ± 0.013.

For the sequence GAAGTGAC, the “PBM E-score of 8-mer” value amounted to 0.379 ± 0.017.

Regarding ACAGATAC, the “PBM E-score of 8-mer” value is -0.0952 ± 0.059.

CGTGTAGA: the “PBM E-score of 8-mer” value was 0.0938 ± 0.0091.

For AAGCGATG, the “PBM E-score of 8-mer” value came to -0.00845 ± 0.0036.

Regarding CGTTATCC, the “PBM E-score of 8-mer” value is -0.058 ± 0.009.

As for GTCGCGAA, the “PBM E-score of 8-mer” value was 0.33 ± 0.02.

In the case of GAGTGACA, the “PBM E-score of 8-mer” value stood at 0.373 ± 0.017.

GGGTGAAA: the “PBM E-score of 8-mer” value is 0.0558 ± 0.043.

Regarding AGCTTAGC, the “PBM E-score of 8-mer” value was -0.0359 ± 0.0015.

Regarding AATGTCAA, the “PBM E-score of 8-mer” value is 0.0345 ± 0.052.

In the case of GCAGGTCA, the “PBM E-score of 8-mer” value is 0.103 ± 0.027.

Take AGGTGGTA: the “PBM E-score of 8-mer” value came to 0.415 ± 0.0043.

Regarding GACTGACA, the “PBM E-score of 8-mer” value came out at 0.142 ± 0.069.

For the sequence CGCAAAAC, the “PBM E-score of 8-mer” value came to 0.0965 ± 0.0024.

As for GACAACAA, the “PBM E-score of 8-mer” value stood at 0.194 ± 0.046.

In the case of CTTTCGCC, the “PBM E-score of 8-mer” value is -0.0672 ± 0.025.

Consider AGAGGTCA, for which the “PBM E-score of 8-mer” value is -0.0997 ± 0.006.

Take GTGCGAGA: the “PBM E-score of 8-mer” value stood at 0.43391 ± 0.00018.

AGGAAGGG: the “PBM E-score of 8-mer” value was -0.28 ± 0.01.

CACAGCTG: the “PBM E-score of 8-mer” value worked out at 0.296 ± 0.0054.

For the sequence CACAGCCG, the “PBM E-score of 8-mer” value is -0.0675 ± 0.11.

Turning to CCACTTAC, the “PBM E-score of 8-mer” value was found to be 0.201 ± 0.0076.

ATCGCACA: the “PBM E-score of 8-mer” value came to 0.3241 ± 0.00047.

Turning to GACCACCA, the “PBM E-score of 8-mer” value was -0.142 ± 0.031.

On to GGTCGATA, for which the “PBM E-score of 8-mer” value turned out to be 0.0375 ± 0.069.

As for CTGTCAAA, the “PBM E-score of 8-mer” value is 0.266 ± 0.04.

Turning to ACACATCT, the “PBM E-score of 8-mer” value is 0.325 ± 0.019.

With GACACATA, the “PBM E-score of 8-mer” value was 0.322 ± 0.038.

AGTGCCAG: the “PBM E-score of 8-mer” value turned out to be 0.2664 ± 0.0016.

As for GATTGTCA, the “PBM E-score of 8-mer” value was 0.298 ± 0.0064.

Turning to CACGACAC, the “PBM E-score of 8-mer” value is 0.314 ± 0.0061.

Consider CATCGCGC, for which the “PBM E-score of 8-mer” value was 0.262 ± 0.0094.

Consider ATCGCACC, for which the “PBM E-score of 8-mer” value was 0.4642 ± 0.0032.

With GCAGGGTA, the “PBM E-score of 8-mer” value stood at -0.0138 ± 0.034.

Take ATTGTCAC: the “PBM E-score of 8-mer” value came out at 0.427 ± 0.016.

As for ATCTCACC, the “PBM E-score of 8-mer” value is 0.409 ± 0.0061.

For AGTTGACC, the “PBM E-score of 8-mer” value was determined as -0.231 ± 0.009.

With CTGCTAAC, the “PBM E-score of 8-mer” value was 0.318 ± 0.029.

Consider AACACTTC, for which the “PBM E-score of 8-mer” value is 0.442 ± 0.014.
